In PubChem BioAssay AID602350 (Broad Institute, 2012):
Entries with a potency or affinity are not part of this list. Calls of active or inactive are those of the source.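 The calls were made as follows: active = absorbance falls by 30% or more versus neutral controls, with a potency fitted within twice the top valid dose; inconclusive = no clear call, values can overlap the other calls; inactive = change opposite to expected direction, plus the rest.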

Biological target: Protein disulfide-isomerase (Homo sapiens) (UniProt P07237)
Sequence (P07237 whole entry, looked up): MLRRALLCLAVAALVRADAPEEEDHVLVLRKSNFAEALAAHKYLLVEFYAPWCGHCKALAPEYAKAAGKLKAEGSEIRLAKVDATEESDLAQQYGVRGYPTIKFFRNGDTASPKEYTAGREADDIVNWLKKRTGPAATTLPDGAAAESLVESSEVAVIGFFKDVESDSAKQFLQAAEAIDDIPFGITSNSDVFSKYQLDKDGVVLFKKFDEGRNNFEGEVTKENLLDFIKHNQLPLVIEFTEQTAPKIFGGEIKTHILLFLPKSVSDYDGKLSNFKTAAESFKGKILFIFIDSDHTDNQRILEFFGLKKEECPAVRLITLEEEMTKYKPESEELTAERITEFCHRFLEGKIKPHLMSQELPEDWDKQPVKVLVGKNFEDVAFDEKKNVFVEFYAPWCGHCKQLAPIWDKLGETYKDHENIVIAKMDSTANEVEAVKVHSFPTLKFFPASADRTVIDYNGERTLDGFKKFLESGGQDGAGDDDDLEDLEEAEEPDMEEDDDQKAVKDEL
Assay: PDI inhibitors, insulin aggregation turbidity, dose response, biochemical, absorbance, cherry-picked samples (AID 602350)
Conditions: recombinant PDI insulin aggregation, absorbance 650 nm, 90 min; series mostly up to 19.5 µM

outcome, inactive:
Oc1cccc(-c2nc3c4c(ncn3n2)-c2ccccc2CC42CCCC2)c1
CC(=O)c1cc(-c2ccccc2)n(CC(=O)Nc2cccc(C)c2)c1C
Cc1cc(=O)c(C(=O)Nc2cccc(C(=O)NC3CC3)c2)nn1-c1ccccc1
O=C(CN1C(=O)NC2(CCCC2)C1=O)Nc1ccc(C(F)(F)F)cc1
C[C@]12CC[C@H]3C(=CCc4cc(O)ccc43)[C@@H]1CCC2=O
COC(=O)c1ccc(NC(=S)NCCc2cccc(C)c2)cc1
C=CCn1c(SCC(=O)Nc2ccc(N(C)C)cc2)nnc1-c1cccc(C)c1
COc1ccccc1NS(=O)(=O)c1ccc(C)c(C(=O)NCC2(N(C)C)CCCCC2)c1
COCC(=O)N(C)C1(c2nnnn2CCOC(=O)Nc2ccc(Cl)cc2)CCCCC1
O=C(O)CCc1ccc(-c2cccs2)n1NC(=O)c1ccco1
Cc1cc(Cl)ccc1OCc1n[nH]c(=S)n1C1CCCCC1
Cc1cccc(NC(=S)NCC23C=CC(O2)C2C(=O)N(c4ccc(Cl)cc4)C(=O)C23)c1 (centres undefined)
Cc1ccc(S(=O)(=O)N2CCC(C(=O)Nc3ccc(S(=O)(=O)N4CCCC4)cc3)CC2)cc1
CN(CCC(=O)Nc1ccc(Br)cc1)Cc1ccccc1
CCC1Nc2ncnc(N3CCCCC3)c2N(Cc2ccc(C)cc2)C1=O (centres undefined)
CC(NC(=O)COC(=O)Cc1ccccc1[N+](=O)[O-])c1ccccc1 (centres undefined)
O=C1CN(c2nc3ccccc3n3cnnc23)CC(=O)N1CCc1ccccc1
O=C(Nc1nccs1)c1ccc(-c2ccccc2[N+](=O)[O-])o1
CCOC(=O)C1(CCOc2ccccc2)CCN(Cc2ccccc2O)CC1
O=C(Nc1cccc(S(=O)(=O)Nc2ccc(SC(F)F)cc2)c1)C1CCC1
CC(=O)N1CCC(C(=O)NCCOc2cccc(C)c2)CC1
CCS(=O)(=O)c1ccc2oc(SCC(=O)NC(C)C3CC4CCC3C4)nc2c1 (centres undefined)
Nc1ccc(C(=O)NN2C(=O)[C@H](Cl)C2c2ccc(Cl)cc2)cc1 (some centres undefined)
C[C@]12CC[C@@H]3c4ccc(O)cc4C(=O)C[C@H]3[C@@H]1CC[C@@H]2O
Cc1noc(C)c1C(=O)OCC(=O)NCCc1ccc(Cl)cc1
CC1(C(=O)Nc2cccc3c2CCCC3)CCN1C(=O)c1cccc(F)c1 (centres undefined)
CN1CCN(Cc2nc3ccccc3c(=O)n2Cc2nc(-c3ccc4ccccc4c3)cs2)CC1
O=C1N[C@@H](Cc2c[nH]c3ccccc23)COC(=O)[C@H](Cc2ccc(F)cc2)C/C=C\C[C@H]1CC(=O)N(CCO)Cc1ccccc1
O=C1N[C@@H](Cc2c[nH]c3ccccc23)COC(=O)[C@@H](Cc2ccc(F)cc2)C/C=C\C[C@H]1CC(=O)N(CCO)Cc1ccccc1
CCOc1ccc2nc(SCC(=O)c3ccc(Cl)s3)sc2c1
O=C(Nc1oc2ccccc2c(=O)c1-c1ccc(Cl)cc1)c1ccco1
CNc1ncnc2c1ncn2[C@H]1CN(Cc2cccc3ccccc23)C[C@@H](CO)O1
CCOc1ccccc1CN1CCNC(=O)C1CC(=O)NCc1nccn1CC (centres undefined)
Cc1ccc(S(=O)(=O)c2ccc(Oc3cccc(C)c3)cc2)cc1
CC(C)C[C@@H](CN1CCC[C@@H]1CN1C(=O)C(=O)NC[C@@H]1Cc1ccccc1)N1C[C@H](Cc2ccc(O)cc2)N(CCc2ccccc2)C(=O)C1=O
COc1cc(C2C(C(C)=O)=C(O)C(=O)N2CCc2c[nH]c3ccccc23)ccc1O (centres undefined)
CCOc1c(Cl)cc(CNC(C)(C)CC(C)(C)C)cc1OC
O=C(Cn1nnc2ccccc21)OCC(=O)c1ccccc1
Cc1cc(C(=O)Cn2nnc3ccccc3c2=O)c(C)n1-c1ccccc1F
